Consider 35 molecules from PubChem BioAssay (Tox21).

SMILES strings stand for the structures. Records with an inconclusive call do not appear. Where a call stands in place of a potency, no number is given. More than one record can exist for a structure, and the calls need not agree. Calls of active or inactive are those of the source. Unless noted, the call rests on the fitted dose curve.

The first assay can be described thus: qHTS assay to identify small molecule agonists of H2AX (AID 1224845; active means well fitted activation curve with a large enough effect in the signal ratio in the repeat runs, not every such curve was filed as active; the % refers to the signal ratio). The conditions noted are these: CHO-K1 phospho-H2AX Ser139 HTRF, 3 h; series mostly up to 154 µM. Summed up:
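Wild-type CHO-K1 cells plated overnight, then exposed 3 hr at 37C to compounds at 15 concentrations (0.76% DMSO). Lysed, then HTRF anti-pH2AX(S139)-cryptate/anti-H2AX-d2 detection after 24 hr at room temperature; emissions 665 and 620 nm.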
As to `CCCOC(=O)Cc1ccc(OCC(=O)N(CC)CC)c(OC)c1`, the outcome was inactive.

With `O=C(Cl)C(Cl)Cl`, the call was inactive.

With `CC[C@H](N)c1ccccc1`, the outcome was inactive.

Take `CC(O)CCl` (configuration not stated): the outcome was inactive.

Turning to `CCCCCCCC(=O)Cl`, the molecule was classed as inactive.

`CCCCCCCCBr`: the molecule was called inactive.

Take `O=C(O)C(Cl)Br` (configuration not stated): the result was inactive.

With `COC1=CC(=O)O[C@@H](/C=C/c2ccccc2)C1`, the result was inactive.

For `ClCCN1CCCC1`, the molecule was classed as inactive.

With `C=CC=O`, the result was inactive.

As to `O=C(O)c1c(Cl)ccc2cc(Cl)cnc12`, the molecule was called inactive.

On to `CS(=O)(=O)Cl`, for which the result was inactive.

Consider `CCOC(=O)CC(SP(=S)(OC)OC)C(=O)OCC` (configuration not stated), for which the call was inactive.

Turning to `[O-][Br+2]([O-])O`, the molecule was classed as inactive.

As for `Cc1cccc2sc3nncn3c12`, the result was inactive.

`CN1C(=O)COc2c(C(=O)NC3CN4CCC3CC4)cc(Cl)cc21` (configuration not stated): the result was inactive.

As to `CCN(CCO)CCO`, the molecule was called inactive.

`CON(C)C(=O)Nc1ccc(Br)cc1`: the result was inactive.

For `N=C(N)[Se]`, the result was inactive.

For the molecule `ClC1=C(Cl)C2(Cl)C(CBr)CC1(Cl)C2(Cl)Cl` (configuration not stated), the molecule was called inactive.

Consider `CN(C)CCN(C)C`, for which the result was inactive.

For the molecule `CC(C)(O)C(Cl)(Cl)Cl`, the outcome was inactive.

`C/C(=N\NC(=O)Nc1cc(F)cc(F)c1)c1ncccc1C(=O)O`: the call was inactive.

In the case of `C1CN2CCC1CC2`, the molecule was classed as inactive.

On to `CCOC1Oc2ccc(OS(C)(=O)=O)cc2C1(C)C` (configuration not stated), for which the outcome was inactive.

`O=CCCl`: the outcome was inactive.

As to `CC#Cc1cc(C)nc(Nc2ccccc2)n1`, the molecule was called inactive.

`CCOC(=O)CCl`: the molecule was called inactive.

In the case of `CNC(=O)O/N=C(/CSC)C(C)(C)C`, the molecule was classed as inactive.

Take `CCOC(=O)Nc1cccc(OC(=O)Nc2ccccc2)c1`: the result was inactive.

On to `CCN[C@H](C)Cc1cccc(C(F)(F)F)c1`, for which the call was inactive.

For `CC(C)[C@]12CC(=O)[C@H](C)[C@H]1C2`, the call was inactive.

With `O=C1CCCCC1Cl` (configuration not stated), the molecule was called inactive.

`[P]#[In]`: the molecule was called inactive.

For the molecule `CC(C)(C)C(=O)C(Cl)Cl`, the molecule was called inactive.

The nature of another assay: qHTS assay to identify small molecule agonists of the hypoxia (HIF-1) signaling pathway (AID 1224846; active means well fitted activation curve with a large enough effect in the signal ratio in the repeat runs, not every such curve was filed as active; the % refers to the signal ratio). The conditions noted are these: HRE-bla ME-180 cells, beta-lactamase ratio, 17 h; series mostly up to 76.8 µM. Summed up: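 Reporter induction in HRE-bla ME-180 cells is taken as agonism: cells sit 5 hrs after plating, receive compounds or DMSO only, incubate 17 hrs at 37C under 5% CO2, and are loaded with CCF4-AM for beta-lactamase FRET measurement.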
On the technique in general: In qHTS, concentration-response curves come from the screen itself.
Take `CCCOC(=O)Cc1ccc(OCC(=O)N(CC)CC)c(OC)c1`: the result was inactive.

`O=C(Cl)C(Cl)Cl`: the outcome was inactive.

Take `CC[C@H](N)c1ccccc1`: the result was inactive.

With `CC(O)CCl` (configuration not stated), the outcome was inactive.

Turning to `CCCCCCCC(=O)Cl`, the outcome was inactive.

Turning to `CCCCCCCCBr`, the result was inactive.

For the molecule `O=C(O)C(Cl)Br` (configuration not stated), the outcome was inactive.

On to `ClCCN1CCCC1`, for which the outcome was inactive.

`C=CC=O`: the outcome was inactive.

Turning to `O=C(O)c1c(Cl)ccc2cc(Cl)cnc12`, the result was inactive.

Take `CS(=O)(=O)Cl`: the outcome was inactive.

With `CCOC(=O)CC(SP(=S)(OC)OC)C(=O)OCC` (configuration not stated), the result was inactive.

For the molecule `[O-][Br+2]([O-])O`, the result was inactive.

With `Cc1cccc2sc3nncn3c12`, the outcome was inactive.

For the molecule `CN1C(=O)COc2c(C(=O)NC3CN4CCC3CC4)cc(Cl)cc21` (configuration not stated), the result was inactive.

With `CCN(CCO)CCO`, the result was inactive.

On to `CON(C)C(=O)Nc1ccc(Br)cc1`, for which the result was inactive.

`N=C(N)[Se]`: the outcome was inactive.

In the case of `ClC1=C(Cl)C2(Cl)C(CBr)CC1(Cl)C2(Cl)Cl` (configuration not stated), the outcome was inactive.

With `CC(C)(O)C(Cl)(Cl)Cl`, the result was inactive.

Regarding `C/C(=N\NC(=O)Nc1cc(F)cc(F)c1)c1ncccc1C(=O)O`, the outcome was inactive.

On to `C1CN2CCC1CC2`, for which the result was inactive.

For `CCOC1Oc2ccc(OS(C)(=O)=O)cc2C1(C)C` (configuration not stated), the outcome was inactive.

For `O=CCCl`, the result was inactive.

Turning to `CC#Cc1cc(C)nc(Nc2ccccc2)n1`, the outcome was inactive.

Take `CCOC(=O)CCl`: the result was inactive.

For the molecule `CNC(=O)O/N=C(/CSC)C(C)(C)C`, the result was inactive.

For the molecule `CCOC(=O)Nc1cccc(OC(=O)Nc2ccccc2)c1`, the outcome was inactive.

As to `CCN[C@H](C)Cc1cccc(C(F)(F)F)c1`, the result was inactive.

For `CC(C)[C@]12CC(=O)[C@H](C)[C@H]1C2`, the result was inactive.

Regarding `O=C1CCCCC1Cl` (configuration not stated), the result was inactive.

As for `[P]#[In]`, the outcome was inactive.

As to `CC(C)(C)C(=O)C(Cl)Cl`, the outcome was inactive.

Another assay can be described thus: qHTS assay to identify small molecule agonists of H2AX - cell viability counter screen (AID 1224847). Further: nearly all actives have a fitted effect of over 30% in size. Further: potency means the concentration at half of the fitted maximal effect. To be noted: CHO-K1 viability, CellTiter-Glo luminescence, 3 h; series mostly up to 154 µM. Put shortly: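 CHO-K1 cells plated overnight at 37C, then exposed 3 h at 37C to compounds at 15 concentrations (0.76% DMSO final). Viability by CellTiter-Glo luminescence after 30 min at room temperature.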
As to `CCCOC(=O)Cc1ccc(OCC(=O)N(CC)CC)c(OC)c1`, the Potency result was “inactive”.

For `O=C(Cl)C(Cl)Cl`, the Potency result was “inactive”.

Consider `CC[C@H](N)c1ccccc1`, for which the Potency entry is “inactive”.

`CC(O)CCl` (configuration not stated): the Potency entry is “inactive”.

Take `CCCCCCCC(=O)Cl`: the Potency result was “inactive”.

In the case of `CCCCCCCCBr`, the Potency result is “inactive”.

Regarding `O=C(O)C(Cl)Br` (configuration not stated), the Potency result is “inactive”.

Regarding `COC1=CC(=O)O[C@@H](/C=C/c2ccccc2)C1`, the Potency entry is “inactive”.

Consider `ClCCN1CCCC1`, for which the Potency entry was “inactive”.

Regarding `C=CC=O`, the Potency entry was “inactive”.

As to `O=C(O)c1c(Cl)ccc2cc(Cl)cnc12`, the Potency result is “inactive”.

Consider `CS(=O)(=O)Cl`, for which the Potency entry was “inactive”.

For `CCOC(=O)CC(SP(=S)(OC)OC)C(=O)OCC` (configuration not stated), the Potency entry is “inactive”.

For `[O-][Br+2]([O-])O`, the Potency entry is “inactive”.

Consider `Cc1cccc2sc3nncn3c12`, for which the Potency entry is “inactive”.

With `CN1C(=O)COc2c(C(=O)NC3CN4CCC3CC4)cc(Cl)cc21` (configuration not stated), the Potency entry was “inactive”.

Regarding `CCN(CCO)CCO`, the Potency entry is “inactive”.

Turning to `CON(C)C(=O)Nc1ccc(Br)cc1`, the Potency result is “inactive”.

For the molecule `N=C(N)[Se]`, the Potency entry was “inactive”.

In the case of `ClC1=C(Cl)C2(Cl)C(CBr)CC1(Cl)C2(Cl)Cl` (configuration not stated), the Potency is 113 µM (active) and inactive.

`CN(C)CCN(C)C`: the Potency result was “inactive”.

As for `CC(C)(O)C(Cl)(Cl)Cl`, the Potency result was “inactive”.

Turning to `C/C(=N\NC(=O)Nc1cc(F)cc(F)c1)c1ncccc1C(=O)O`, the Potency entry was “inactive”.

In the case of `C1CN2CCC1CC2`, the Potency result was “inactive”.

As for `CCOC1Oc2ccc(OS(C)(=O)=O)cc2C1(C)C` (configuration not stated), the Potency entry is “inactive”.

Take `O=CCCl`: the Potency entry is “inactive”.

For the molecule `CC#Cc1cc(C)nc(Nc2ccccc2)n1`, the Potency entry is “inactive”.

`CCOC(=O)CCl`: the Potency entry is “inactive”.

`CNC(=O)O/N=C(/CSC)C(C)(C)C`: the Potency result was “inactive”.

Consider `CCOC(=O)Nc1cccc(OC(=O)Nc2ccccc2)c1`, for which the Potency result is “inactive”.

Take `CCN[C@H](C)Cc1cccc(C(F)(F)F)c1`: the Potency entry is “inactive”.

As for `CC(C)[C@]12CC(=O)[C@H](C)[C@H]1C2`, the Potency result was “inactive”.

As for `O=C1CCCCC1Cl` (configuration not stated), the Potency result was “inactive”.

With `CC(C)(C)C(=O)C(Cl)Cl`, the Potency result was “inactive”.
